The values below come from PubChem BioAssay (NCI).

Several values for one entry are separate records, joined by “and”; a condition that tells them apart may be missing. Equal entries are not always repeated. About 83,000 compounds went through this panel and 20% of them were active in at least one assay; those are over-represented in the sample as a whole.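 Growth was measured after 48 h exposure to one concentration of compound in 96-well plates. Values under 10 count as active.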 Activity calls are given as the source filed them.

Assay in all cases: NCI-60 one-dose screen, 48 h (100 = growth as untreated, 0 = no growth, -100 = all killed)
In one experiment the test system is NCI-H23 lung. The following applies: 10 µM.
The next experiment concerns NCI-H226 lung. The following applies: 10 µM.
The test system of a further experiment is NCI-H322M lung. The settings on record: 10 µM.
The subject of another experiment is HOP-62 NSCLC. The following applies: 10 µM.
A further experiment concerns NCI-H460 lung. The following applies: 10 µM.
A further experiment concerns HOP-92 NSCLC. The following applies: 10 µM.
Another experiment has as its system NCI-H522 lung. The settings on record: 10 µM unless noted.
For a further experiment, the system named is A549/ATCC NSCLC. The following applies: 10 µM.
In the next experiment the test system is 786-0 renal. The following applies: 10 µM.
In another experiment the test system is COLO 205 colon. The settings on record: 10 µM.
A further experiment has as its system DU-145 prostate. The following applies: 10 µM unless noted.
Another experiment relates to K-562 leukemia. The following applies: 10 µM.
Another experiment deals with MALME-3M melanoma. The following applies: 10 µM.
The test system of a further experiment is MDA-MB-231 breast. The following applies: 10 µM.
Another experiment relates to RXF 393 renal. The settings on record: 10 µM unless noted.
The test system of a further experiment is SF-268 CNS. The settings on record: 10 µM.
A further experiment relates to SF-295 CNS. The settings on record: 10 µM.
For another experiment, the system named is SF-539 CNS. The settings on record: 10 µM.
The test system of a further experiment is UACC-257 melanoma. The settings on record: 10 µM.
Another experiment has as its system M14 melanoma. The settings on record: 10 µM.

As for `COC(=O)C1=COC(C)C2C[n+]3ccc4c([nH]c5ccccc54)c3CC12` (stereo unspecified), the growth in the experiment with NCI-H23 lung is 103% (inactive) and 88.6% (inactive); in the experiment with NCI-H226 lung, 87.1% (inactive) and 71.2% (inactive); in the experiment on NCI-H322M lung, 107% (inactive) and 95.9% (inactive); with HOP-62 NSCLC, 94.7% (inactive) and 88.3% (inactive); in the experiment with NCI-H460 lung, 113% (inactive) and 95.1% (inactive); in the experiment on HOP-92 NSCLC, 92.2% (inactive) and 75.9% (inactive). For the same compound, the growth is 99.2% (inactive) and 76.1% (inactive) in the experiment on NCI-H522 lung; 103% (inactive) and 76.7% (inactive) with A549/ATCC NSCLC; 102% (inactive) and 107% (inactive) with 786-0 renal; 106% (inactive) and 99.7% (inactive) in the experiment on COLO 205 colon; 112% (inactive) and 108% (inactive) in the experiment with DU-145 prostate; 93.7% (inactive) and 85.2% (inactive) in the experiment on K-562 leukemia. For the same compound, the growth with MALME-3M melanoma was 105% (inactive) and 93.8% (inactive); with MDA-MB-231 breast it was 101% (inactive) and 73.2% (inactive); with RXF 393 renal it was 112% (inactive); with SF-268 CNS, 99.1% (inactive) and 96.2% (inactive); in the experiment with SF-295 CNS, 102% (inactive) and 90.8% (inactive); in the experiment with SF-539 CNS, 105% (inactive). Further, the growth is 106% (inactive) and 95.1% (inactive) with UACC-257 melanoma; 107% (inactive) and 94% (inactive) in the experiment with M14 melanoma.

As to `Nc1ccc2cc3ccc(N)cc3nc2c1`, the growth was 101% (inactive) and 3.42% (active) in the experiment on NCI-H23 lung; 87% (inactive) and -2.76% (active) in the experiment with NCI-H226 lung; -7.06% (active) with NCI-H322M lung; 6.72% (active) in the experiment on HOP-62 NSCLC; 96.7% (inactive) and -1.28% (active) in the experiment with HOP-92 NSCLC; -50.9% (active) in the experiment with NCI-H522 lung. The growth is 84.3% (inactive) and 2.08% (active) with A549/ATCC NSCLC; 113% (inactive) and 43.8% (inactive) with 786-0 renal; 109% (inactive) and -39.2% (active) in the experiment with COLO 205 colon; 112% (inactive) and 24.3% (inactive) in the experiment with DU-145 prostate; 9.74% (active) in the experiment with K-562 leukemia; 107% (inactive) and -50.9% (active) in the experiment with MALME-3M melanoma. Further, the growth in the experiment on MDA-MB-231 breast is 97% (inactive) and 18.4% (inactive); in the experiment on RXF 393 renal it was 127% (inactive) and 8.54% (active); with SF-268 CNS it was 115% (inactive) and 18.5% (inactive); in the experiment on SF-295 CNS it was 114% (inactive) and 14.4% (inactive); in the experiment on SF-539 CNS it was 107% (inactive) and 21% (inactive); in the experiment with UACC-257 melanoma it was 107% (inactive) and -17.1% (active). Besides, the growth in the experiment on M14 melanoma is 107% (inactive) and 12.6% (inactive).

In the case of `Clc1ccc(/C=C/c2ccccn2)c(Cl)c1`, the growth is 93.7% (inactive) in the experiment on NCI-H23 lung; 97.1% (inactive) with NCI-H226 lung; 85.5% (inactive) in the experiment with NCI-H322M lung; 96.2% (inactive) in the experiment with HOP-62 NSCLC; 84% (inactive) with HOP-92 NSCLC; 81.2% (inactive) in the experiment on NCI-H522 lung. Moreover, the growth in the experiment on A549/ATCC NSCLC was 90% (inactive); in the experiment with 786-0 renal, 105% (inactive); in the experiment with COLO 205 colon it was 94.7% (inactive); in the experiment on DU-145 prostate, 116% (inactive); in the experiment on K-562 leukemia it was 93.6% (inactive); in the experiment with MALME-3M melanoma, 102% (inactive). In addition, the growth is 85.5% (inactive) with MDA-MB-231 breast; 108% (inactive) in the experiment on RXF 393 renal; 99% (inactive) in the experiment with SF-268 CNS; 94.5% (inactive) in the experiment on SF-295 CNS; 89.3% (inactive) in the experiment on SF-539 CNS; 99.7% (inactive) with UACC-257 melanoma. For the same compound, the growth in the experiment on M14 melanoma was 106% (inactive).

Consider `OCC1OC(n2cnc3c(=S)nc[nH]c32)C(O)C1O` (stereo unspecified), for which the growth in the experiment on NCI-H226 lung was 100% (inactive) and 63.7% (inactive); in the experiment with NCI-H322M lung it was 96.5% (inactive) and 62.9% (inactive); in the experiment with HOP-62 NSCLC, 115% (inactive) and 53.9% (inactive); in the experiment on NCI-H460 lung it was 113% (inactive) and 62% (inactive); in the experiment on HOP-92 NSCLC, 56.6% (inactive) and 61.8% (inactive); in the experiment on NCI-H522 lung, 77.3% (inactive) and 3.94% (active). In addition, the growth in the experiment on A549/ATCC NSCLC was 99.6% (inactive) and 101% (inactive); with 786-0 renal, 100% (inactive) and 35.1% (inactive); in the experiment with COLO 205 colon, 116% (inactive) and 47.5% (inactive); in the experiment with DU-145 prostate it was 98.4% (inactive) and 51.9% (inactive); in the experiment with K-562 leukemia it was 124% (inactive) and 41.6% (inactive); in the experiment with MALME-3M melanoma it was 87.3% (inactive) and 53.3% (inactive). Further, the growth is 99.2% (inactive) and 61.9% (inactive) in the experiment with MDA-MB-231 breast; 98.2% (inactive) and 70.2% (inactive) in the experiment with RXF 393 renal; 109% (inactive) and 53.9% (inactive) in the experiment on SF-268 CNS; 101% (inactive) and 41.7% (inactive) in the experiment with SF-295 CNS; 103% (inactive) and 31.8% (inactive) in the experiment on SF-539 CNS; 105% (inactive) and 52.7% (inactive) with UACC-257 melanoma. The growth in the experiment on M14 melanoma is 126% (inactive) and 32.4% (inactive).

`O=C(/C=C/c1ccccn1)c1ccccc1`: the growth with NCI-H226 lung was 86.1% (inactive); in the experiment with NCI-H322M lung, 88.8% (inactive); with HOP-62 NSCLC, 93.8% (inactive); in the experiment on NCI-H460 lung, 26.5% (inactive); in the experiment on HOP-92 NSCLC, 78.3% (inactive); in the experiment on NCI-H522 lung, -75.6% (active). For the same compound, the growth is 76.3% (inactive) with A549/ATCC NSCLC; 15.6% (inactive) with 786-0 renal; 32% (inactive) in the experiment with COLO 205 colon; 60.5% (inactive) in the experiment on DU-145 prostate; 14% (inactive) with K-562 leukemia; 91% (inactive) in the experiment on MALME-3M melanoma. Besides, the growth in the experiment with MDA-MB-231 breast was 90.2% (inactive); in the experiment with RXF 393 renal, 90.6% (inactive); in the experiment with SF-268 CNS it was 85.4% (inactive); with SF-295 CNS, 87.5% (inactive); in the experiment on SF-539 CNS, 68.5% (inactive); with UACC-257 melanoma, 72.9% (inactive). Besides, the growth with M14 melanoma was 42.1% (inactive).

With `CCCCCCCCCCCC[N+](C)(C)Cc1ccccc1`, the growth in the experiment with NCI-H226 lung was 55% (inactive); with NCI-H322M lung, 87.7% (inactive); in the experiment with HOP-62 NSCLC it was 28% (inactive); in the experiment with NCI-H522 lung, -4.63% (active); in the experiment on A549/ATCC NSCLC it was 70.9% (inactive); with 786-0 renal, 28.1% (inactive). Besides, the growth was 15.7% (inactive) in the experiment with COLO 205 colon; 24.8% (inactive) in the experiment with DU-145 prostate; -5.13% (active) in the experiment with K-562 leukemia; -19.2% (active) in the experiment with MALME-3M melanoma; 25.3% (inactive) with MDA-MB-231 breast; -38.7% (active) in the experiment with RXF 393 renal. The growth is 8.3% (active) in the experiment with SF-268 CNS; 46.3% (inactive) in the experiment with SF-295 CNS; 53.6% (inactive) in the experiment with SF-539 CNS; 2.24% (active) with UACC-257 melanoma; 7.19% (active) with M14 melanoma.

Regarding `O=[N+]([O-])C1=C(c2ccccc2)SC=C(c2ccccc2)S1`, the growth with NCI-H226 lung was 74% (inactive); with NCI-H322M lung it was 92.4% (inactive); in the experiment on HOP-62 NSCLC, 74.1% (inactive); in the experiment on NCI-H460 lung it was 67.3% (inactive); in the experiment with HOP-92 NSCLC, 65.9% (inactive); in the experiment with NCI-H522 lung, 42% (inactive). In addition, the growth is 62.4% (inactive) with A549/ATCC NSCLC; 95.4% (inactive) in the experiment on 786-0 renal; 86.9% (inactive) in the experiment with COLO 205 colon; 75.2% (inactive) in the experiment with DU-145 prostate; 72.7% (inactive) with K-562 leukemia; 54.5% (inactive) with MALME-3M melanoma. Further, the growth in the experiment with MDA-MB-231 breast was 69.3% (inactive); in the experiment with RXF 393 renal, 54.2% (inactive); in the experiment on SF-268 CNS, 97.9% (inactive); in the experiment with SF-295 CNS, 93.7% (inactive); in the experiment on UACC-257 melanoma, 51.3% (inactive); in the experiment with M14 melanoma, 65.2% (inactive).
